From PubChem BioAssay AID1159580 (chemical genetic matrix, 2015)
Hit rate of the full screen: of about 5,500 compounds, about 2,000 (36%) were called active. About 18% were inconclusive and are not listed. Cut-off read from the data, not from the text of the source: active = normalized growth mostly below about 0.91 (no sharp cut-off); inconclusive = no clear call, values can overlap the other calls; inactive = mostly above about 0.92. The list shows a part of the results.

Test: chemical genetic growth profiling, strain panel (AID 1159580);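 note: tested at 20 µM; growth read once vehicle control cultures reached saturation at 30 °C; 1 = growth at the plate median or of vehicle wells; lower values mean less growth of the strain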
Conditions: growth OD

Measured: normalized growth

COC(=O)Nc1nc2ccc(Sc3ccccc3)cc2[nH]1
inactive: S. cerevisiae deletion strains, locus YJR075W, strain HOC1, active compounds read low 0.982 | S. cerevisiae deletion strains, locus YKL009W, strain mrt4, active compounds read low 0.951 | S. cerevisiae deletion strains, locus YKL068W, active compounds read low 0.996 | S. cerevisiae deletion strains, locus YKL085W, strain MDH1 (second series), active compounds read low 0.959 | S. cerevisiae deletion strains, locus YKL085W, strain MDH1, active compounds read low 0.959 | S. cerevisiae deletion strains, locus YKL160W, strain elf1, active compounds read low 0.997 | S. cerevisiae deletion strains, locus YKL190W, strain CNB1, active compounds read low 0.996 | S. cerevisiae deletion strains, locus YKR001C, strain vps1, active compounds read low 0.978 | S. cerevisiae deletion strains, locus YKR026C, strain gcn3, active compounds read low 0.98 | S. cerevisiae deletion strains, locus YKR091W, strain srl3, active compounds read low 1.01 | S. cerevisiae deletion strains, locus YLL001W, strain dnm1, active compounds read low 1 | S. cerevisiae deletion strains, locus YLL026W, active compounds read low 0.992 | S. cerevisiae deletion strains, locus YLL041C, strain sdh2, active compounds read low 0.989 | S. cerevisiae deletion strains, locus YLR027C, strain aat2, active compounds read low 0.995 | S. cerevisiae deletion strains, locus YLR039C, strain RIC1, active compounds read low 0.95 | S. cerevisiae deletion strains, locus YLR058C, strain SHM2, active compounds read low 0.996 | S. cerevisiae deletion strains, locus YLR102C, strain apc9, active compounds read low 1 | S. cerevisiae deletion strains, locus YLR113W, strain HOG1, active compounds read low 0.957 | S. cerevisiae deletion strains, locus YLR221C, strain rsa3, active compounds read low 0.992 | S. cerevisiae deletion strains, locus YLR258W, strain gsy2, active compounds read low 0.99 | S. cerevisiae deletion strains, locus YLR262C, strain YPT6 (second series), active compounds read low 0.921 | S. cerevisiae deletion strains, locus YLR262C, strain YPT6, active compounds read low 0.965 | S. cerevisiae deletion strains, locus YLR268W, strain sec22, active compounds read low 1.01 | S. cerevisiae deletion strains, locus YLR320W, strain mms22, active compounds read low 0.998 | S. cerevisiae deletion strains, locus YLR330W, strain CHS5, active compounds read low 0.994 | S. cerevisiae deletion strains, locus YLR342W, strain FKS1 (second series), active compounds read low 0.93 | S. cerevisiae deletion strains, locus YLR342W, strain FKS1, active compounds read low 0.983 | S. cerevisiae deletion strains, locus YLR357W, strain rsc2, active compounds read low 0.951 | S. cerevisiae deletion strains, locus YLR370C, strain arc18, active compounds read low 1 | S. cerevisiae deletion strains, locus YLR371W, strain rom2, active compounds read low 1.01 | S. cerevisiae deletion strains, locus YLR384C, strain iki3, active compounds read low 0.996 | S. cerevisiae deletion strains, locus YLR418C, strain cdc73, active compounds read low 0.918 | S. cerevisiae deletion strains, locus YML016C, strain PPZ1, active compounds read low 0.989 | S. cerevisiae deletion strains, locus YML032C, strain rad52, active compounds read low 1 | S. cerevisiae deletion strains, locus YML120C, strain ndi1, active compounds read low 0.98 | S. cerevisiae deletion strains, locus YMR058W, strain fet3, active compounds read low 0.994 | S. cerevisiae deletion strains, locus YMR078C, strain ctf18, active compounds read low 1.01 | S. cerevisiae deletion strains, locus YMR125W, strain sto1, active compounds read low 0.984 | S. cerevisiae deletion strains, locus YMR129W, active compounds read low 1 | S. cerevisiae deletion strains, locus YMR205C, strain PFK2, active compounds read low 0.988 | S. cerevisiae deletion strains, locus YMR223W, strain ubp8, active compounds read low 0.968 | S. cerevisiae deletion strains, locus YMR231W, strain pep5, active compounds read low 0.984 | S. cerevisiae deletion strains, locus YMR263W, strain SAP30, active compounds read low 0.973 | S. cerevisiae deletion strains, locus YMR307W, strain GAS1, active compounds read low 0.974 | S. cerevisiae deletion strains, locus YNL067W, strain RPL9B, active compounds read low 0.996 | S. cerevisiae deletion strains, locus YNL071W, strain lat1, active compounds read low 0.988 | S. cerevisiae deletion strains, locus YNL128W, strain TEP1, active compounds read low 1.01 | S. cerevisiae deletion strains, locus YNL183C, strain NPR1, active compounds read low 0.893 | S. cerevisiae deletion strains, locus YNL209W, strain ssb2, active compounds read low 1.01 | S. cerevisiae deletion strains, locus YNL233W, strain BNI4, active compounds read low 0.977 | S. cerevisiae deletion strains, locus YNL248C, strain rpa49, active compounds read low 0.999 | S. cerevisiae deletion strains, locus YNL250W, strain rad50, active compounds read low 1 | S. cerevisiae deletion strains, locus YNL271C, strain bni1, active compounds read low 1.01 | S. cerevisiae deletion strains, locus YNL298W, strain CLA4, active compounds read low 0.99 | S. cerevisiae deletion strains, locus YNL307C, strain MCK1, active compounds read low 0.993 | S. cerevisiae deletion strains, locus YNL322C, strain KRE1 (second series), active compounds read low 0.988 | S. cerevisiae deletion strains, locus YNL322C, strain KRE1, active compounds read low 1 | S. cerevisiae deletion strains, locus YNR049C, strain mso1, active compounds read low 0.997 | S. cerevisiae deletion strains, locus YNR052C, strain pop2, active compounds read low 1 | S. cerevisiae deletion strains, locus YOL006C, strain TOP1, active compounds read low 0.981 | S. cerevisiae deletion strains, locus YOL012C, strain htz1 0.49 | S. cerevisiae deletion strains, locus YOL147C, strain pex11, active compounds read low 0.996 | S. cerevisiae deletion strains, locus YOR001W, strain rrp6, active compounds read low 0.985 | S. cerevisiae deletion strains, locus YOR061W, strain CKA2, active compounds read low 0.994 | S. cerevisiae deletion strains, locus YOR069W, strain VPS5, active compounds read low 1 | S. cerevisiae deletion strains, locus YOR070C, strain gyp1, active compounds read low 0.99 | S. cerevisiae deletion strains, locus YOR080W, strain dia2, active compounds read low 0.993 | S. cerevisiae deletion strains, locus YOR083W, strain WHI5, active compounds read low 0.976 | S. cerevisiae deletion strains, locus YOR106W, strain vam3, active compounds read low 0.972 | S. cerevisiae deletion strains, locus YOR136W, strain idh2, active compounds read low 0.993 | S. cerevisiae deletion strains, locus YOR144C, strain elg1, active compounds read low 1 | S. cerevisiae deletion strains, locus YOR184W, strain ser1, active compounds read low 0.984 | S. cerevisiae deletion strains, locus YOR231W, strain MKK1, active compounds read low 0.973 | S. cerevisiae deletion strains, locus YOR265W, strain rbl2, active compounds read low 0.982 | S. cerevisiae deletion strains, locus YOR270C, strain vph1, active compounds read low 0.991 | S. cerevisiae deletion strains, locus YOR290C, strain snf2, active compounds read low 0.993 | S. cerevisiae deletion strains, locus YOR316C, strain cot1, active compounds read low 0.998 | S. cerevisiae deletion strains, locus YPL051W, strain arl3, active compounds read low 0.996 | S. cerevisiae deletion strains, locus YPL055C, strain LGE1, active compounds read low 0.953 | S. cerevisiae deletion strains, locus YPL078C, strain atp4, active compounds read low 0.994 | S. cerevisiae deletion strains, locus YPL106C, strain sse1, active compounds read low 1.08 | S. cerevisiae deletion strains, locus YPL240C, strain hsp82, active compounds read low 1 | S. cerevisiae deletion strains, locus YPL256C, strain CLN2, active compounds read low 0.959 | S. cerevisiae deletion strains, locus YPR119W, strain clb2, active compounds read low 1 | S. cerevisiae deletion strains, locus YPR141C, strain kar3, active compounds read low 1.02 | S. cerevisiae deletion strains, locus YPR163C, strain tif3, active compounds read low 0.986 | S. cerevisiae deletion strains, locus YPR167C, strain met16, active compounds read low 1 | S. cerevisiae deletion strains, strain wtn01, active compounds read low 0.998 | S. cerevisiae strains, strain wild type, active compounds read low 0.997
active: S. cerevisiae deletion strains, locus YML124C, strain tub3, active compounds read low 0.181 | S. cerevisiae deletion strains, locus YNL153C, strain GIM3, active compounds read low 0.0686 | S. cerevisiae deletion strains, locus YPL241C, strain CIN2, active compounds read low 0.0715
